Assay results reported in PubChem BioAssay AID1565 (Sanford-Burnham Center for Chemical Genomics, 2009).
Among all 290,000 compounds or so, about 3,200 (1.1%) were called active. What follows is part of a selection rich in actives, with near analogues and random picks from the rest. A number with no mark means an inactive call. No stated cut-off is given here; in the data, active means inhibition above about 60%; inactive means the rest.

What follows are molecules tested against Phosphoethanolamine/phosphocholine phosphatase (Homo sapiens) (UniProt Q8TCT1) (assay: PubChem AID 1565). Settings: recombinant PHOSPHO1, absorbance phosphatase assay; at 13.3 µM; hits give high values.
Chain of Phosphoethanolamine/phosphocholine phosphatase (Homo sapiens) (Q8TCT1 whole entry, looked up): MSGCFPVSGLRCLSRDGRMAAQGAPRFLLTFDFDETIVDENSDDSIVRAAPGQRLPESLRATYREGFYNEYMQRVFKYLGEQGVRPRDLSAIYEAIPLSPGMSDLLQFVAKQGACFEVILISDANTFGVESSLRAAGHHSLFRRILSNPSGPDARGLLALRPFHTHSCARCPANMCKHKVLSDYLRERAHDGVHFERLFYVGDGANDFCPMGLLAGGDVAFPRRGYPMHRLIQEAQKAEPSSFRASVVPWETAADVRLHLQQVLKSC

| Structure (SMILES) | inhibition |
| --- | --- |
| COc1ccc2c(c1)C(NS(=O)(=O)OCC(Cl)(Cl)Cl)CCC2 (stereo unspecified) | -7.3% |
| COc1ccc(Cl)cc1NC(=O)CN1CCN(C(=O)N2CCOCC2)CC1 | 4.5% |
| O=C(Cn1ncc2c3ccccc3n(Cc3ccccc3)c2c1=O)NCc1ccccn1 | -6.3% |
| O=C(Nc1ccc(C(=O)NCc2ccccc2Cl)cc1)C1=CSCCO1 | 37.5% |
| Cc1nc(NC(=O)c2ccc3c(c2)OCCO3)ccc1Br | 7.6% |
| COc1cccc(C(=O)N/N=C(\C)c2cccc(NC(=O)c3ccc(F)cc3)c2)c1OC | 65.8% (active) |
| CN(NS(=O)(=O)c1cccs1)c1ncc(C(F)(F)F)cc1Cl | 33.5% |
| COc1ccc(CNC(=O)C(C)n2nc(C)c3c(C)n(-c4ccccc4)nc3c2=O)c(OC)c1 (stereo unspecified) | 64.7% (active) |
| O=C(COc1ccc(Cl)cc1Cl)N/N=C/c1ccccn1 | 61% (active) |
| CCC(C(=O)OC)n1cnc2c(oc3ccccc32)c1=O (stereo unspecified) | 1% |
| CCC(C)(C)NC(=O)CN(C(=O)CCC(=O)Nc1nccs1)c1ccc2c(c1)OCO2 | 28% |
| CC(C)CCNC(=O)c1ccc2c(Cl)c3c(nc2c1)CCC3 | 23.9% |
| CCCn1c(C2CCCN2c2nc(-c3ccc(OC)cc3)cs2)nc2ccccc21 (stereo unspecified) | -1.7% |
| COc1cccc(NC(=O)c2nn(C34CC5CC(CC(C5)C3)C4)cc2[N+](=O)[O-])c1 | 6.2% |
| O=C(NCCCc1ccccc1)C(=O)c1c[nH]c2ccccc12 | 38.2% |
| Cc1ccc(NC(=O)CCC(=O)N/N=C/c2ccco2)c(C)c1 | -4.9% |
| CC(=O)Oc1ccc2c(=O)oc(-c3ccc([N+](=O)[O-])cc3)nc2c1 | 35.6% |
| O=C(O)CC1(CC(=O)Nc2cccc(C(F)(F)F)c2)CCCC1 | 24% |
| O=C(CN1CCN(C(=O)C2CCCO2)CC1)Nc1c(Cl)cccc1Cl (stereo unspecified) | 26.3% |
| CC(=O)N1CCC(C(=O)OCc2ccc(Cl)cc2)(c2ccccc2)CC1 | 40% |
| CCOC(=O)c1c(C)[nH]c(C)c1S(=O)(=O)NCCCc1ccco1 | -28.5% |
| CCCC(C)c1nnc(NC(=O)C2CC(=O)N(c3ccc(OCC)cc3)C2)s1 (stereo unspecified) | 36.2% |
| c1ccc(Cc2nn3c(Cn4cnc5ccccc54)nnc3s2)cc1 | 45.1% |
| Cc1ccc(Nc2nc(N3CCOCC3)nc(N3CCOCC3)n2)cc1Cl | 6.9% |

| Structure (SMILES) | inhibition |
| --- | --- |
| Cc1cc(C)cc(NC(=O)NCc2ccccn2)c1 | 19% |
| CCCc1ccc(OCCNC(=O)c2ccco2)cc1 | 41.8% |
| COc1ccc2c(c1)c1nc3n(c(=O)c1n2CC(=O)Nc1ccccc1)CCS3 | -27.3% |
| Cc1c(NC(=O)c2coc(=O)c(Br)c2)c(=O)n(-c2ccccc2)n1C | -69.6% |
| Cc1cc(S(=O)(=O)NCc2ccccn2)c(Cl)cc1Cl | 29.5% |
| Cc1cc(C)nc(SCC(=O)c2ccc(Cl)cc2)n1 | 27% |
| Cn1nccc1NS(=O)(=O)c1ccc(F)cc1 | 69.9% (active) |
| O=C(CNc1cccc(S(=O)(=O)N2CCCCC2)c1)Nc1ccccc1F | 42.8% |
| CC(C)c1ccc(S(=O)(=O)NC2CCCC2)cc1 | 24% |
| Cc1ccc2nc(-c3ccc(NC(=O)c4cccnc4)cc3)oc2c1 | 30.4% |
| CCOc1cccc(C(=O)Nc2nnc(-c3cccs3)s2)c1 | 8.6% |
| Cc1cc(NC(=O)CSc2nc3cc(Cl)ccc3c(=O)n2Cc2ccco2)no1 | 12.3% |
| Cc1cccc(C)c1OCCN1CCOCC1 | 24.1% |
| N#Cc1c(N2CCCCC2)nc(N)c2c(N)nc(SCC(=O)O)cc12 | 60.8% (active) |
| O=C1CC(N2CCN(c3ccc(F)cc3)CC2)C(=O)N1c1ccccc1 (stereo unspecified) | -16.5% |
| Cn1cc(CN2CCCC(CO)C2)c(-c2ccc(Oc3ccccc3)cc2)n1 (stereo unspecified) | 39.5% |
| COC(=O)c1sc(=S)n(-c2ccc(Cl)cc2)c1C | -2.1% |
| CC(C)C[C@@H](N)c1nnc(SCC(=O)c2ccc(Cl)cc2)o1 | 81.6% (active) |
| COC(=O)c1cc(C(=O)NC(C)C2CC3CCC2C3)cc([N+](=O)[O-])c1 (stereo unspecified) | 26.5% |
| Cc1cccc(NC(=O)c2sc3nc4c(c(-c5ccco5)c3c2N)CCC4)c1 | 67.5% (active) |
| CCCCC(=O)Nc1ccccc1N1CCN(c2ccc(F)cc2)CC1 | -152% |
| O=C(CC1SC(=Nc2ccccc2F)N(CCN2CCOCC2)C1=O)Nc1ccc(F)cc1F (stereo unspecified) | 64.7% (active) |
| CC(=O)c1cc(C#N)c(N2CCCCC2)nc1C | 1.5% |
| COc1ccc(S(=O)(=O)NNC(=O)Nc2ccc(C)cc2)c(OC)c1 | 21.8% |

| Structure (SMILES) | inhibition |
| --- | --- |
| C=CCn1c(CNS(=O)(=O)c2ccc(Br)cc2)nnc1SC | 38.1% |
| O=C(NC(c1ccccc1)c1ccccc1)N1CCN(CCO)CC1 | -22.1% |
| CN(Cc1c(F)cccc1Cl)S(=O)(=O)c1cccs1 | -15.8% |
| O=c1c(-c2ccccc2Cl)c[nH]n1-c1ccccc1 | 31.3% |
| COCc1cc(=O)oc2cc(NS(=O)(=O)c3ccc(C)cc3)ccc12 | 22.5% |
| NS(=O)(=O)c1ccc(CCNC(=S)Nc2ccc(S(N)(=O)=O)cc2)cc1 | 78.5% (active) |
| O=C(CCN1C(=O)[C@@H]2Cc3ccccc3CN2C1=O)NCCc1ccccc1 | 38.2% |
| Cc1ccc(S(=O)(=O)Nc2nc3ccccc3nc2N2CCc3ccccc3C2)cc1 | 10.5% |
| Cc1ccc(N2C(=O)CC(Sc3ncn[nH]3)C2=O)cc1 (stereo unspecified) | 105% (active) |
| S=c1[nH]nc(-c2ccc(Cl)cc2)n1CC1CCCO1 (stereo unspecified) | 90.4% (active) |
| COc1ccccc1C(=O)OCC(=O)NCCNC(=O)COC(=O)c1ccccc1OC | 70.6% (active) |
| O=C(C1CC1)N1N=C(c2ccc(Br)cc2)CC1(O)C(F)(F)F (stereo unspecified) | 15.6% |
| Cc1nc2ccc(C(=O)N3CCN(c4ccccc4)CC3)cc2s1 | -38.4% |
| CCOc1ccc(CN2CCC(n3nccc3NC(=O)C3CC3)CC2)cc1CO | 12.7% |
| O=C(CSc1nnnn1C1CCCC1)N1CCCCC1 | 30.7% |
| CCCCCC(O)(CCN1CCCCC1)c1ccccc1 (stereo unspecified) | 43.7% |
| Cn1cc(S(=O)(=O)Nc2ccc(Cl)cc2Cl)c(=O)n(C)c1=O | 20.2% |
| NS(=O)(=O)c1ccc(NC(=O)COC(=O)c2ccc(Cl)nc2)cc1 | 8.4% |
| COc1cc(/C=N/N2CCN(c3ccccc3)CC2)ccc1OC(C)=O | 13.8% |
| CCc1ccc(N(CC(=O)NCc2cccnc2)S(=O)(=O)c2ccccc2)cc1 | 4.5% |
| O=C(NCc1ccccc1)c1onc(CSc2nc3ccccc3[nH]2)c1C(=O)NCc1ccccc1 | 15.1% |
| CC(C)Oc1ccc(C(CC(=O)N2CCOCC2)C(C)C)cc1 (stereo unspecified) | 52.2% |
| NC(=O)c1c(NC(=O)CSc2nc(N)cc(=O)[nH]2)sc2c1CCCC2 | 12.9% |
| CC(=O)c1cccc(NC(=O)CN2C(=O)c3cccnc3Oc3ccc(Cl)cc32)c1 | 18.3% |

| Structure (SMILES) | inhibition |
| --- | --- |
| CCn1c(Cc2cccs2)nnc1SCC(=O)c1ccc(C)cc1 | 67.3% (active) |
| COc1ccc(OC)c(-n2nnnc2SCC(=O)Nc2cc(C)ccc2OC)c1 | -22.4% |
| C=CCN1CN(S(=O)(=O)c2ccc(OC)cc2)c2nc3ccccc3nc21 | 4.7% |
| COc1cc2[nH]c(=S)n(Cc3ccc(F)cc3)c(=O)c2cc1OC | -42.1% |
| Cc1ccc(N(CC(=O)NCC2CCCO2)C(=O)CNS(=O)(=O)c2ccc(Cl)cc2)cc1 (stereo unspecified) | 32.5% |
| O=C(COc1ccc(Cl)cc1Cl)NCCCNC(=O)c1cnccn1 | 44.9% |
| CCn1c(SCCC(C)C)nnc1-c1c[nH]c2ccccc12 | 0.7% |
| COc1ccc(C(=O)CSc2nnc(-c3ccco3)o2)cc1 | 36.7% |
| COc1ccc(OC)c(C(=O)NC(CC(N)=O)c2ccc(N3CCC(N4CCCCC4)CC3)c([N+](=O)[O-])c2)c1 (stereo unspecified) | -18.6% |
| Cc1cc(Cl)c2oc(C(=O)N(C)C(C)c3ccccn3)c(C)c2c1 (stereo unspecified) | 18.5% |
| CCn1cc(/C=C(\NC(=O)c2cc(OC)c(OC)c(OC)c2)C(=O)N2CCN(C)CC2)c2ccccc21 | 49.6% |
| CCc1ccc(NC(=O)CCNS(=O)(=O)c2cccs2)cc1 | 35.1% |
| CCOC(=O)C1=C(C)Nc2sc(C(=O)c3ccc(Br)cc3)c(N)c2C1c1ccc(C(=O)OC)cc1 (stereo unspecified) | 38.2% |
| O=C(CSc1nnc(-c2cccnc2)n1Cc1ccco1)c1ccc(Cl)c(Cl)c1 | 71.1% (active) |
| COc1ccc(NC(=O)C2CCC(CNS(=O)(=O)c3csc(C(N)=O)c3)CC2)cc1OC (stereo unspecified) | 48.8% |
| CS(=O)(=O)c1sc2nc(-c3ccccc3)cc(-c3ccccc3)c2c1N | 94.5% (active) |
| Cc1ccc2nc(N3C(=O)C(O)=C(C(=O)c4ccco4)C3c3cccc(O)c3)sc2c1 (stereo unspecified) | 40.5% |
| COCC1CCN(C(=O)c2ccc3oc(Cc4ccccc4)nc3c2)C1 (stereo unspecified) | 27.6% |
| CSCCC(NC(=O)c1ccc(=O)n(C)n1)c1nc2ccccc2[nH]1 (stereo unspecified) | 79.8% (active) |
| Cn1c(-c2ccc(F)cc2)cnc1SCC(=O)NCc1ccco1 | 65.2% (active) |
| Cc1cc(C)cc(NS(=O)(=O)c2ccc(F)cc2)c1 | 28.3% |
| Cc1nnc(SCC(=O)Nc2ccc(S(=O)(=O)Nc3ccc(Cl)nn3)cc2)s1 | 7.5% |
| O=C(Nc1ccc(C2CC2(Cl)Cl)cc1)c1cccc([N+](=O)[O-])c1 (stereo unspecified) | -31.5% |
| Cc1cc(NC(=O)c2ccccc2C)no1 | 19.1% |
